Assay outcomes as filed in PubChem.
DT40 TDP1 no CPT: qHTS for Inhibitors of human tyrosyl-DNA phosphodiesterase 1 (TDP1): qHTS in cells in absence of CPT; DT40 Tdp1-/- hTDP1 cells, no CPT, ATP luminescence, 48 h; Potency, µM (doses to about 46.2 µM), without a hit: top-dose activity change, negative = growth inhibition, usual class: inhibitors; 15% of 420,000 active; AID 686978, 2013; further: potency means the concentration at half of the fitted maximal effect; nearly all actives have a fitted effect of over 55% in size
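Chicken DT40 Tdp1-/- cells stably complemented with human TDP1 were seeded at 400 cells/well with DMSO in place of 20 nM camptothecin. After compound pinning, cells grew at least 48 hr at 37 °C; viability read by CellTiter-Glo luminescence.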
IL-1B inflam inh: inhibitors of inflammasome signaling (IL-1 beta secretion); THP-1 LPS/ATP IL-1B secretion, AlphaLISA, 16 h; hits give low values; 4.7% of 360,000 active; activity change, % at 57.5 µM; in the data active means activity change below about -50%; inconclusive means mostly about -30% to -49%
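THP-1 cells pretreated 1 hr with compounds (up to 57.5 uM final), then stimulated with LPS (250 ng/mL final) plus ATP (1.25 mM final); secreted IL-1B measured by AlphaLISA after 16 hr, decreased signal indicating inhibition.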
uPA surface inh: inhibitors of cell surface uPA generation; Potency, µM (highest dose often 38.3 µM), inactives show at the top dose activity change, negative = inhibition, usual class: inhibitors; 0.31% of 330,000 active; AID 540303; cell surface uPA generation assay, qHTS; active means well fitted inhibition curve with a large enough effect; inconclusive means small, poorly fitted or top-dose-only effect; inactive means no such curve, though single readings can be large or run the other way; tested in mouse RAW 264.7 cells; further: potency means the concentration at half of the fitted maximal effect; nearly all actives have a fitted effect of over 55% in size
HT1080NT lethal: kills 2HG-producing HT-1080-NT fibrosarcoma cells. HT-1080-NT fibrosarcoma viability, CellTiter-Glo ATP luminescence, 48 h. Potency, µM (highest dose often 46.1 µM), inactives show at the highest dose activity, negative = less viability, hits mostly cytotoxic. 1.6% of 360,000 active;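 further: NT is the 2HG producing partner of a matched IDH1 knockdown line; potency means the concentration at half of the fitted maximal effect; 0% = DMSO-treated cells and -100% = media-only wells without cells; nearly all actives have a fitted effect of over 55% in size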
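Viability of the 2HG-overproducing fibrosarcoma line after 48 hours of compound exposure at 37 degrees C was determined by luminescence with CellTiter-Glo, and concentration-effect curves were then fitted and categorized.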
DT40 TDP1 CPT: growth inhibition of DT40 Tdp1-/-;hTDP1 cells with camptothecin (screen for TDP1 inhibitors); chicken DT40 Tdp1-/-;hTDP1 cells + 20 nM CPT, ATP luminescence, 48 h; Potency, µM (doses to about 46.2 µM), for the others: at the top dose activity change, negative = growth inhibition, usual class: inhibitors; 12% of 420,000 active; AID 686979; further: potency means the concentration at half of the fitted maximal effect; nearly all actives have a fitted effect of over 55% in size
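Cell growth measured by CellTiter-Glo luminescence after a minimum 48 h, 37 C compound exposure with 20 nM CPT in Tdp1-knockout DT40 cells stably expressing hTDP1, seeded 400/well; qHTS titration format.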
HT1080 IDH1KD tx: kills HT-1080 cells with IDH1 knockdown; HT-1080 IDH1 knockdown viability, ATP luminescence, 48 h; Potency, µM (titrated, usually from 46.1 µM), without a hit: at the highest dose activity, negative = toxicity, usual class: cytotoxic; 2% of 360,000 active; AID 686971;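 further: potency means the concentration at half of the fitted maximal effect; 0% = DMSO wells and -100% = cell-free medium wells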
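Assay cells: HT-1080 with IDH1 knockdown, 750 per well, RPMI/5% FBS. Exposure: 48 h at 37 °C following 2 h pre-incubation. Read: CellTiter-Glo luminescence; fitted concentration-response, curve class assigned.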
Active calls of the source: *; ? = inconclusive; nt = no result given; [ ] = remark or other dose. Shown are actives, neighbours in structure and some others; about 19% of the full set was active somewhere. Unless noted, the call rests on the fitted dose curve; in most records, active means well fitted curve in the direction sought with a large enough effect; inconclusive means small, poorly fitted or top-dose-only effect, or another doubt; inactive means no such curve, though single readings can be large; an effect the other way counts as inactive or inconclusive. Unless noted, on the % scale 0 is the no-effect control and ±100 the full control effect.

SMILES | DT40 TDP1 no CPT | IL-1B inflam inh | uPA surface inh | HT1080NT lethal | DT40 TDP1 CPT | HT1080 IDH1KD tx
COc1c(O)ccc(/C=N\NC(=O)c2ccc3c(c2)OCO3)c1[N+](=O)[O-] | -9% | 1 | ? | -1% | 6% | -1%
Nc1ccc2c3c(cccc13)-c1ccccc1-2 | -25% | 2 | 2% | ? | 2% | ?
CC(C)C[C@H]1C(=O)N2CCC[C@H]2[C@]2(O)O[C@](NC(=O)[C@@H]3C=C4c5cccc6[nH]cc(c56)C[C@H]4N(C)C3)(C(C)C)C(=O)N12 | 16µM* | -2 | -6% | -28% | 21µM* | -14%
NNc1ccccc1 | 1% | nt | nt | nt | -13% | nt
CC(c1ccccc1)n1cncc1C(=O)O (stereo not given) | 0% | 22 | 5% | -1% | -5% | 9%
CC(=O)N1CCCc2cc(S(=O)(=O)N3CCCC(C(=O)N4CCN(c5ccccc5F)CC4)C3)ccc21 (stereo not given) | 5.8µM* | nt | nt | nt | 3.7µM* | nt
CC(C)NCC(O)c1ccc(N)c(C#N)c1 (stereo not given) | -1%[92.5 µM] | nt | nt | nt | -9%[92.5 µM] | nt
CCCCn1nnnc1C(c1cccc(OC)c1OC)N1CCC2(CC1)C(=O)NCN2c1ccccc1 (stereo not given) | ? | -30 | nt | ? | ? | -24%
CN(C)C(Cc1ccccc1)C(=O)c1c[nH]c2ccccc12 (stereo not given) | ? | -30 | -1% | -16% | ? | -24%
Oc1ccc2[nH]cc(CCCCN3CC=C(c4ccccc4)CC3)c2c1 | 17µM* | nt | nt | nt | 27µM* | nt
CC(C)C(O)(C(=O)OC[C@@H]1CC[N+]2([O-])CCCC12)C(C)O (stereo not given in full) | 5%[9.04 µM] | nt | nt | nt | -5%[9.04 µM] | nt
COCC(=O)N(c1c(C)cccc1C)C(C)C(=O)OC (stereo not given) | ? | nt | nt | nt | 3% | nt
COc1ccc2c3c1O[C@H]1C(=O)CC[C@H]4[C@@H](C2)N(C)CC[C@]314 | ? | -89* | -10% | -5% | 21% | -3%
COc1ccc(-c2cc(-c3ccccc3)[n+](C)c(-c3ccccc3)c2)cc1 | 0.58µM* | -90* | -17% | ? | 1µM* | 15µM*
CC1(C)CC2CCC(O)C2C(CCO)N1 (stereo not given) | 6% | 4 | -10% | 2% | -7% | 4%
COc1cccc(CCNCc2ccc(SC)cc2)c1 | ? | -65* | -8% | -19% | -26% | -14%
CC(C)(C)OC(=O)N(CCc1ccccc1)Cc1ccc(OCc2cccc(NC(=O)c3ccccc3)c2)cc1 | 21µM* | -3 | -1% | 16% | ? | 5%
CC1=CC2OC3CC4OC(=O)C=CC=CC(=O)OCCC(C)C(O)C(=O)OCC2(CC1)C4(C)C31CO1 (stereo not given) | 0.16µM* | -103* | -11% | 0.16µM* | 0.023µM* | nt
Cc1ccc(C(=O)N[C@@H](C)CN2C3=NC[C@H](Cc4ccccc4)N3C[C@H]2Cc2ccc(O)cc2)cc1Br | 16µM* | -14 | ? | ? | 15µM* | ?
Cn1c(=O)oc2cc(S(=O)(=O)N3CCCC(C(=O)Nc4ccccn4)C3)ccc21 (stereo not given) | -13% | 1 | 1% | -6% | ? | -2%
CCOc1ccc(NC(=O)Cn2cc(C(=O)c3ccccc3)c3ccccc32)cc1 | ? | nt | nt | nt | -29% | nt
NS(=O)(=O)OC(CCc1ccccc1)C(Cl)(Cl)Cl (stereo not given) | -30% | 36 | 1% | -3% | ? | 10%
CN1CCN(c2ccc3c(c2)S(=O)(=O)c2ccccc2C3=O)CC1 | ? | -11 | -1% | -29% | ? | 1%
C=C(C)C1Cc2c(ccc3c2OC2COc4cc(OC)c(OC)cc4C2C3=O)O1 (stereo not given) | 0.1µM* | nt | nt | nt | 0.052µM* | nt
CCOC(=O)N1CCN(c2ccc(Cl)c(Cl)c2)CC1 | 13µM* | -11 | nt | -4% | ? | -8%
SMILES | DT40 TDP1 no CPT | IL-1B inflam inh | uPA surface inh | HT1080NT lethal | DT40 TDP1 CPT | HT1080 IDH1KD tx
COc1ccc(-n2c(/C=C/c3cccc(F)c3)nc3ccccc3c2=O)c(OC)c1 | ? | 7 | -5% | 5% | 13µM* | 3%
CCCNC(=O)N1[C@H]2CC[C@@H]1C(C(=O)OC)=C(c1ccc(C(C)=O)cc1)C2 | -11% | 20 | 9% | 0% | 6% | 10%
Cc1ccc(C(C)C)cc1OCC(=O)Nc1nnc(C2CC2)s1 | ? | -5 | 2% | ? | -5% | ?
O=C1NC(=O)C2(Cc3ccccc3N3CCOCC32)C(=O)N1c1ccccc1 (stereo not given) | ? | 36 | nt | ? | ? | 18µM*
NC(=NCc1ccc(Cl)cc1)SCCCc1cnc[nH]1 | ? | nt | nt | nt | 21µM* | nt
Cc1cccc(NP(C)(=O)c2nc3c(s2)CCCC3)c1 (stereo not given) | -26% | 13 | 1% | 15% | -2% | ?
COc1ccc(-[n+]2c(-c3ccccc3)cc(-c3ccc(C)cc3)cc2-c2ccccc2)cc1 | 1.2µM* | -94* | -19% | 4.6µM* | 2.6µM* | 2.6µM*
COc1ccc2nc(NC(=O)c3nc(S(=O)(=O)Cc4cccc(C)c4)ncc3Cl)sc2c1 | 2.1µM* | nt | nt | nt | 1.6µM* | nt
O=C1C2CCN(CC2)C1Cc1ccc(OCCOc2ccccc2)cc1 (stereo not given) | ? | 19 | -2% | -7% | 29µM* | -16%
CC(C)(C)c1ccc(C(=O)Nc2ccc(NC(=O)c3ccco3)cc2)cc1 | ? | 7 | -3% | 10µM* | ? | 10µM*
CC(C)C(=O)NC(Oc1ccccc1Cl)C(Cl)(Cl)Cl (stereo not given) | -16% | 17 | 3% | 0% | -23% | -5%
COC(=O)c1cc2ccsc2n1CC(=O)Nc1cc(Cl)ccc1OC | 13µM* | -6 | ? | 7.9µM* | 7.3µM* | ?
COc1cc2c(cc1OC)C(C(=O)N(C)C1CCCCC1)C1CCCCN1C2=O (stereo not given) | ? | -1 | -3% | 0% | -3% | 0%
